PubChem BioAssay (NCI)
Where “and” joins values, the source holds several entries; their conditions need not be identical. Identical values can stand only once. About 79,000 compounds went through this panel and 15% of them were active in at least one assay; those are over-represented in the sample as a whole. Some structures have more than one record in an assay (separate samples or runs), and their calls can disagree. Calls of active or inactive are those of the source. Cut-off read from the data, not from the text of the source: active = growth inhibition above about 70%; inactive = the rest.

How the values were obtained:
[1] = NCI Yeast Anticancer Drug Screen. Data for the rad50 strain (AID 155);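 note: 0% = growth of vehicle-only cultures of the same strain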; conditions: S. cerevisiae rad50 strain growth inhibition, stronger effect = higher value
How it was run: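 Readout: growth inhibition relative to vehicle-treated cultures. Compound exposure was carried out in a genetically defined yeast strain deficient in DNA damage repair.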

[2] = NCI Yeast Anticancer Drug Screen. Data for the mec2-1 strain (AID 157); conditions: S. cerevisiae mec2-1 strain, stronger effect = higher value
How it was run: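 Each compound was tested on mec2-1 yeast, a strain altered in DNA damage repair or cell cycle control. Growth inhibition is reported relative to vehicle.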

[3] = NCI Yeast Anticancer Drug Screen. Data for the sgs1 mgt1 strain (AID 161);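 note: 0% = growth of cultures given vehicle only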; conditions: S. cerevisiae sgs1 mgt1 strain, stronger effect = higher value
How it was run: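 Genetically altered yeast, compound exposure, growth inhibition relative to vehicle.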

[4] = NCI Yeast Anticancer Drug Screen. Data for the bub3 strain (AID 167); conditions: S. cerevisiae bub3 mutant strain, stronger effect = higher value
How it was run: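 Readout: yeast growth inhibition, expressed relative to vehicle-only wells. The test organism is a mutant strain from a panel with lesions in DNA repair or checkpoint genes.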

[5] = NCI Yeast Anticancer Drug Screen. Data for the mlh1 rad18 strain (AID 175); conditions: S. cerevisiae mlh1 rad18 strain growth inhibition, stronger effect = higher value
How it was run: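 Inhibition values reflect reduced growth of mutant yeast versus vehicle-treated controls following compound exposure; the mutations affect DNA damage repair.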

[6] = NCI Yeast Anticancer Drug Screen. Data for the cln2 rad14 strain (AID 165);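 note: 0% = growth equal to vehicle treated cultures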; conditions: S. cerevisiae cln2 rad14 strain, stronger effect = higher value
How it was run: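 Test compounds were added to cln2 rad14 yeast cultures; inhibition of growth was then determined by comparison with vehicle treatment.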

[7] = NCI Yeast Anticancer Drug Screen. Data for the wt2 strain (AID 169);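 note: 0% = growth of vehicle-treated yeast cultures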; conditions: S. cerevisiae wt2 strain growth inhibition, stronger effect = higher value
How it was run: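 The panel's yeast strains carry defined changes in DNA repair or cell cycle genes. Each strain is grown with compound, and growth loss is scored relative to vehicle.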

[8] = at 5.0 µM (retest, dose inferred, filed as 0.5)
[9] = at 50.0 µM (retest, dose inferred, filed as 5.0)

With `CCOc1ccc(N/N=C(\CCC(=O)O)C(=O)O)cc1` the growth inhibition [1, 8] was -6% (inactive), the growth inhibition [1, 9] was 92% (active) and the growth inhibition ([1]; at 50.0 µM) was 96% (active). For the same compound, the growth inhibition [2, 8] was -9% (inactive), the growth inhibition [2, 9] was 77% (active) and the growth inhibition ([2]; at 50.0 µM) was 81% (active). The growth inhibition [3, 8] was -3% (inactive), the growth inhibition [3, 9] was 84% (active) and the growth inhibition ([3]; at 50.0 µM) was 50.2% (inactive). The growth inhibition [4, 8] was -15% (inactive), the growth inhibition [4, 9] was -45% (inactive) and the growth inhibition ([4]; at 50.0 µM) was 86.7% (active). For the same compound, the growth inhibition [5, 8] was -5% (inactive), the growth inhibition [5, 9] was 96% (active) and the growth inhibition ([5]; at 50.0 µM) was 95.2% (active).
In the case of `CCOc1ccc2ccccc2c1C(Cc1ccc(Cl)cc1)NCCO` (configuration not stated), the growth inhibition [1, 8] is reported as -1% (inactive), the growth inhibition [1, 9] is reported as -1% (inactive) and the growth inhibition ([1]; at 50.0 µM) is reported as 89.3% (active). For the same compound, the growth inhibition [2, 8] was -2% (inactive), the growth inhibition [2, 9] was 6% (inactive) and the growth inhibition ([2]; at 50.0 µM) was 93.5% (active). The growth inhibition [6, 8] was 1% (inactive), the growth inhibition [6, 9] was -7% (inactive) and the growth inhibition ([6]; at 50.0 µM) was 98.6% (active). For the same compound, the growth inhibition [4, 8] was -2% (inactive), the growth inhibition [4, 9] was -3% (inactive) and the growth inhibition ([4]; at 50.0 µM) was 94.7% (active). The growth inhibition [5, 8] was 1% (inactive), the growth inhibition [5, 9] was 22% (inactive) and the growth inhibition ([5]; at 50.0 µM) was 98.5% (active).
In the case of `COc1cccc(-c2nnc(-c3ccccc3)o2)c1`, the growth inhibition [1, 8] is reported as 32% (inactive) and 33% (inactive), the growth inhibition [1, 9] is reported as 36% (inactive) and 55% (inactive) and the growth inhibition ([1]; at 50.0 µM) is reported as 29.4% (inactive) and 89.1% (active). For the same compound, the growth inhibition [2, 8] was 36% (inactive) and 45% (inactive), the growth inhibition [2, 9] was 40% (inactive) and 55% (inactive) and the growth inhibition ([2]; at 50.0 µM) was 16.4% (inactive) and 85.8% (active). The growth inhibition [3, 8] was -1% (inactive) and 11% (inactive), the growth inhibition [3, 9] was 52% (inactive) and 99% (active) and the growth inhibition ([3]; at 50.0 µM) was 33.5% (inactive) and 89.4% (active). The growth inhibition [4, 8] was 30% (inactive) and 13% (inactive), the growth inhibition [4, 9] was 85% (active) and 98% (active) and the growth inhibition ([4]; at 50.0 µM) was 71% (active) and 15.5% (inactive). For the same compound, the growth inhibition ([7]; at 1.2 µM) was 20% (inactive), the growth inhibition ([7]; at 3.7 µM) was 7% (inactive) and the growth inhibition ([7]; at 11.0 µM) was 4% (inactive). For the same compound, the growth inhibition ([7]; at 33.0 µM) was 46% (inactive), the growth inhibition ([7]; at 100.0 µM) was 97% (active) and the growth inhibition [5, 8] was 30% (inactive) and 34% (inactive). For the same compound, the growth inhibition [5, 9] was 44% (inactive) and 54% (inactive) and the growth inhibition ([5]; at 50.0 µM) was 16.9% (inactive) and 84.1% (active).
In the case of `CSc1ccc(N2C(=O)CSC2=S)cc1Cl`, the growth inhibition [1, 8] is reported as 27% (inactive), the growth inhibition [1, 9] is reported as 74% (active) and the growth inhibition ([1]; at 50.0 µM) is reported as 97.5% (active). The growth inhibition [2, 8] was 27% (inactive), the growth inhibition [2, 9] was 40% (inactive) and the growth inhibition ([2]; at 50.0 µM) was 94.3% (active). For the same compound, the growth inhibition [3, 8] was 16% (inactive), the growth inhibition [3, 9] was 79% (active) and the growth inhibition ([3]; at 50.0 µM) was 95.2% (active). The growth inhibition [5, 8] was 31% (inactive), the growth inhibition [5, 9] was 94% (active) and the growth inhibition ([5]; at 50.0 µM) was 97% (active).
With `O[Si](c1ccccc1)(c1ccccc1)c1ccccc1.O[Si](c1ccccc1)(c1ccccc1)c1ccccc1.O[Si](c1ccccc1)(c1ccccc1)c1ccccc1.[O]=[V]` the growth inhibition [1, 8] was 58% (inactive), the growth inhibition [1, 9] was 64% (inactive) and the growth inhibition ([1]; at 50.0 µM) was 62.1% (inactive). For the same compound, the growth inhibition [3, 8] was 46% (inactive), the growth inhibition [3, 9] was 58% (inactive) and the growth inhibition ([3]; at 50.0 µM) was 70.3% (active). The growth inhibition [6, 8] was 15% (inactive), the growth inhibition [6, 9] was 31% (inactive) and the growth inhibition ([6]; at 50.0 µM) was 27.1% (inactive). For the same compound, the growth inhibition [4, 8] was 63% (inactive), the growth inhibition [4, 9] was 62% (inactive) and the growth inhibition ([4]; at 50.0 µM) was 43.4% (inactive). For the same compound, the growth inhibition [5, 8] was 53% (inactive), the growth inhibition [5, 9] was 58% (inactive) and the growth inhibition ([5]; at 50.0 µM) was 72.6% (active).
In the case of `C[C@H](CCC(=O)O)[C@H]1CC[C@H]2[C@@H]3[C@H](O)C[C@@H]4C[C@H](O)CC[C@]4(C)[C@H]3CC[C@]12C`, the growth inhibition [1, 8] is reported as 24% (inactive), the growth inhibition [1, 9] is reported as 94% (active) and the growth inhibition ([1]; at 50.0 µM) is reported as 90% (active). The growth inhibition [2, 8] was -14% (inactive), the growth inhibition [2, 9] was 96% (active) and the growth inhibition ([2]; at 50.0 µM) was 91.3% (active). For the same compound, the growth inhibition [3, 8] was 9% (inactive), the growth inhibition [3, 9] was 96% (active) and the growth inhibition ([3]; at 50.0 µM) was 92.3% (active). The growth inhibition [6, 8] was 19% (inactive), the growth inhibition [6, 9] was 96% (active) and the growth inhibition ([6]; at 50.0 µM) was 90.2% (active). The growth inhibition [5, 8] was 6% (inactive), the growth inhibition [5, 9] was 97% (active) and the growth inhibition ([5]; at 50.0 µM) was 90.2% (active).
In the case of `CCOC(=O)C(CN)(c1ccccc1)c1ccccc1`, the growth inhibition [1, 8] is reported as -7% (inactive), the growth inhibition [1, 9] is reported as 1% (inactive) and the growth inhibition ([1]; at 50.0 µM) is reported as 11.8% (inactive). For the same compound, the growth inhibition [2, 8] was -4% (inactive), the growth inhibition [2, 9] was 8% (inactive) and the growth inhibition ([2]; at 50.0 µM) was -5.4% (inactive). The growth inhibition [3, 8] was -4% (inactive), the growth inhibition [3, 9] was -13% (inactive) and the growth inhibition ([3]; at 50.0 µM) was 5.35% (inactive). For the same compound, the growth inhibition [4, 8] was -4% (inactive), the growth inhibition [4, 9] was 0% (inactive) and the growth inhibition ([4]; at 50.0 µM) was -1.15% (inactive). The growth inhibition [5, 8] was -7% (inactive), the growth inhibition [5, 9] was -10% (inactive) and the growth inhibition ([5]; at 50.0 µM) was 17.1% (inactive).
